# Compound activity from PubChem.
# A selection: hits, their analogues and other compounds. The true share with any hit is near 11%.
# BAZ2B block – BAZ2B (human) inhibition. 360,000 tested, 4.4% active. AID 504333. Q9UIF8. AlphaScreen BAZ2B-H3K14Ac peptide displacement. Potency, µM (doses to about 114 µM), most hits filed as inhibitors; further: nearly all actives have a fitted effect of over 60% in size
#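 AlphaScreen luminescence quantifies BAZ2B engagement of H3K14Ac peptide; the protein and biotinylated peptide are both at 50 nM final, buffer PBS pH 7.4 with 0.01% Tween-20, all steps at room temperature.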
# VDR inh – blocks the human vitamin D receptor. P11473. VDR-SRC2-3 peptide fluorescence polarization, 2 h. Potency, µM, usual class: inhibitors. 400,000 tested, 0.93% active
#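 Two reagent solutions held at 4 deg C in the dark were dispensed, compounds pinned at 23 nl, and the mixture incubated 2 h at room temperature. Read-out: fluorescence polarization of VDR–SRC2-3 peptide binding.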
# JMJD2A Tudor – blocks the human JMJD2A Tudor domain; O75164; AlphaScreen JMJD2A-Tudor / H3K4me3 peptide binding; Potency, µM (highest dose often 114 µM), hits mostly inhibitors; 390,000 tested, 4.4% active; AID 504339; further: nearly all actives have a fitted effect of over 50% in size
# HP1b binding inh – inhibitors of HP1-beta chromodomain binding to methylated histone tails; AlphaScreen HP1-beta / biotin-H3K9me3 peptide binding; 390,000 tested, 0.56% active; AID 540317; P83916; Potency, µM (doses to about 114 µM), usual class: inhibitors; further: nearly all actives have a fitted effect of over 70% in size
#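 AlphaScreen: HP1-beta (50 nM) preformed 30 min with biotin-H3(1-18)K9me3 peptide (50 nM) in PBS pH 7.4, 0.01% Tween-20. Compound added for 30 min at RT, then streptavidin donor/nickel chelate acceptor beads (10 ug/mL) for 30 min.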
# G9a inh – blocks human histone lysine methyltransferase G9a | G9a H3K9 monomethylation, AlphaScreen, 2 h | Potency, µM (titrated, usually from 102 µM), actives largely listed as inhibitors | 350,000 tested, 8.8% active | AID 504332; further: nearly all actives have a fitted effect of over 75% in size
#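 AlphaScreen detection with an anti-monomethyl H3K9 antibody quantified product after a 2 h room-temperature reaction containing 500 nM biotinylated H3K9 peptide, 20 µM SAM and 20 nM enzyme, which had been preincubated 15 min with compound.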
# PLK1 PBD inh – blocks phosphopeptide binding to human PLK1 polo-box domain; Plk1 PBD binding of FITC phosphopeptide, fluorescence polarization; 360,000 tested, 2.8% active; Potency, µM, hits mostly inhibitors; P53350; AID 720504; further: series mostly up to about 57 µM; nearly all actives have a fitted effect of over 65% in size
# Numbers stand for hits; . = inactive; ? = inconclusive; / = no result shown; [ ] = dose if it differs, or a comment. The call rests on the fitted dose curve; in most records, active means well fitted curve in the direction sought with a large enough effect; inconclusive means small, poorly fitted or top-dose-only effect, or another doubt; inactive means no such curve, though single readings can be large; an effect the other way counts as inactive or inconclusive.
SMILES,BAZ2B block,VDR inh,JMJD2A Tudor,HP1b binding inh,G9a inh,PLK1 PBD inh
CC(C)Cn1cc(NC(=O)N2CCN(c3ccc(F)cc3)CC2)c2ccccc2c1=O,.,.,.,.,.,/
CCc1ccc2oc(=O)cc(CN3CCN(c4ccc(F)cc4)CC3)c2c1,.,.,.,.,50µM,.
COc1cccc(C(=O)N2CCN(Cc3ccccc3[N+](=O)[O-])CC2)c1,?,.,22µM,?,11µM,.
COc1cc(CN2CCN(CCCc3ccccc3)C(CCO)C2)cc(OC)c1O (stereo not drawn),.,.,.,.,40µM,.
CCC(Sc1nc2nccnc2c(=O)n1Cc1ccccc1Cl)C(=O)NC1CCCCC1 (stereo not drawn),.,.,.,.,.,/
CC1O[C@@H](O[C@@H]2C(O)C[C@H](O[C@@H]3C(O)C[C@@H](OC4CC[C@@]5(C)C6CC(O)[C@@]7(C)C(C8=CC(=O)OC8)CC[C@@]7(O)C6CC[C@@H]5C4)OC3C)OC2C)CC(O)[C@H]1O (stereo partly drawn),/,.,/,/,.[2.33 µM],/
CCCCNC(=O)C1CCN(Cc2ccc(OCc3ccccc3)cc2)CC1,?,.,3.5µM,?,11µM,.
CN(C)c1ccc(CNc2nc(-c3ccco3)nn2S(=O)(=O)c2ccc(Cl)cc2)cc1,.,.,?,.,.,/
O=C(O)c1ccccc1CSc1ccccn1,.,.,.,.,.,.
COc1ccccc1CNCC(=O)Nc1ccccc1-n1cccc1,50µM,.,22µM,?,10µM,.
CC1(C)c2ccccc2N2CC(=O)NC21/C=C/c1ccco1 (stereo not drawn),?,.,.,.,32µM,.
COc1cccc(NC(=O)c2cc3cccc(OC)c3o/c2=N\O)c1,.,/,/,/,?,/
C[n+]1ccccc1Nc1cc([N+](=O)[O-])ccc1N,?,.,.,.,11µM,.
O=C(NC1CC(=O)N(c2ccccc2)C1)c1cc2ccccc2o1 (stereo not drawn),.,.,.,.,.,/
Fc1ccc(CN2CCN(c3ncnc4scc(-c5ccc(F)cc5)c34)CC2)cc1,?,.,?,.,.,.
COc1cc(C2C(C(=O)Nc3ccccc3)=C(C)Nc3nnnn32)cc(OC)c1OC (stereo not drawn),.,.,.,.,.,/
Cc1nnc(N2CCCC(C(=O)Nc3cccc(C(F)(F)F)c3)C2)c2nn(-c3ccccc3)c(C)c12 (stereo not drawn),.,.,.,.,.,/
Cc1ccc(C)c(Nc2c([N+](=O)[O-])cc(C(=O)N3CC(=O)Nc4ccccc43)cc2[N+](=O)[O-])c1,25.1µM,.,?,?,17.8µM,.
CCCCSc1nc(C)c(CC(=O)O)c(=O)[nH]1,.,.,.,.,.,.
O=C(Nc1ccc(N2CCCC2)cc1)c1cccc(Cl)c1,.,.,?,.,?,.
C=CCNC(=S)Nc1sc2c(c1C#N)CCCC2,.,.,.,.,44.7µM,.
CC(=O)c1ccc(OCC(O)CN(C)CCOc2ccc(Br)cc2)cc1 (stereo not drawn),.,.,.,.,.,.
Cc1ccc(C)c(OCCC(=O)OCC(=O)NCCc2ccc(S(N)(=O)=O)cc2)c1,.,.,.,.,.,.
COc1cccc(C(=O)Nc2ccc(-c3cn4cccnc4n3)cc2)c1OC,.,.,.,.,.,/
Cc1cc(/C=N/O)c(C)n1-c1ccc(Br)cc1,44.7µM,.,?,?,?,.
SMILES,BAZ2B block,VDR inh,JMJD2A Tudor,HP1b binding inh,G9a inh,PLK1 PBD inh
CN(Cc1ccccc1)Cc1ccccc1,/,.,/,/,.[12.7 µM],/
CCC(C)[C@H](N)c1nnc(SCc2ccc(Cl)c(Cl)c2)o1 (stereo partly drawn),?,.,.,.,8.9µM,/
CC(=O)Nc1ccc(NC(=O)COC(=O)C2CCCCC2)cc1,/,.,.,.,/,.
O=C(Cc1ccc(Cl)cc1)Nc1cc(S(=O)(=O)N2CCOCC2)ccc1N1CCCC1,.,.,.[11.4 µM],.,45µM,.
COc1cc(NC(=O)CSc2ncnc3sc4c(c23)CCC(C)C4)c(C(=O)O)cc1OC (stereo not drawn),.,.,.,.,20µM,17µM
COc1ccc(N2C(=O)CC(Sc3nnc(-c4ccccc4)o3)C2=O)cc1 (stereo not drawn),.,.,.,.,10µM,.
COc1ccc(C2=NOC(C(=O)NCc3ccccc3)C2)cc1 (stereo not drawn),.,.,?,.,/,26.7µM
Cc1ccc(C(=O)/C=C/c2ccc3c(c2)OCCO3)c(O)c1,?,?,32µM,?,40µM,.
COc1cc2c(cc1OC)[C@@H]1C(=O)c3ccc4c(c3O[C@@H]1CO2)C=CC(C)(C)O4,/,.,/,/,/,/
O=C(Cn1cnc([N+](=O)[O-])c1)NCc1ccc(F)cc1,.,.,.,.,/,.
Cc1ccccc1C(=O)Nc1nc(=S)ss1,.,?,?,.,13µM,11µM
COc1ccc(C2NS(=O)(=O)N=C2N)cc1 (stereo not drawn),.,.,.[11.4 µM],.,.,19µM
CC(=O)c1cccc(N=Nc2c(-c3ccccc3)[nH]n(-c3ccccc3)c2=O)c1,5µM,.,?,14µM,/,24µM
Cc1ccccc1NC(=S)NCc1ccc2[nH]c3c(c2c1)CCCC3,39.8µM,.,39.8µM,?,39.8µM,.
FC(F)(F)c1cc(N2CCOCC2)nc(-c2ccccc2)n1,.,?,?,?,.,27µM
COc1ccc(CN(CCc2ccccc2)Cc2ccccc2)cc1OC,79µM,.,10µM,?,?,.
O=C(NCCN1CCN(Cc2ccccc2)CC1)c1ccc(CS(=O)(=O)c2c(Cl)cccc2Cl)o1,/,/,/,/,/,.
Cc1ccc2nc(C(=O)O)c(C(=O)O)nc2c1,?,.,40µM,.,35µM,.
Cc1ccc(NNC(=O)c2cc(C(C)(C)C)nn2Cc2ccccc2)cc1,.,.,71µM,?,3.5µM,.
COc1cccc(/C=C2\SC(=O)N(CCC(=O)N3CCC(C(=O)O)CC3)C2=O)c1,?,.,.,.,71µM,.
CC(C)(C)C(C(=O)NCc1ccccc1)N1CCN(CCN2CCOCC2)CC1 (stereo not drawn),/,/,/,/,/,.
